Laboratory results from PubChem BioAssay (NCATS).
Records with an inconclusive call do not appear. Activity calls are given as the source filed them. Unless noted, the call rests on the fitted dose curve; in most records, active means well fitted curve in the direction sought with a large enough effect; inconclusive means small, poorly fitted or top-dose-only effect, or another doubt; inactive means no such curve, though single readings can be large; an effect the other way counts as inactive or inconclusive.

What was measured:
[1] = P-glycoprotein substrates identified in KB-8-5-11 adenocarcinoma cell line, qHTS therapeutic library screen (AID 1346987); further: series mostly up to about 44 µM; nearly all actives have a fitted effect of over 65% in size
Summary of the method: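 P-gp-mediated resistance screen: KB-8-5-11 cells treated 72 h with compounds in dose-response. CellTiter-Glo viability.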

[2] = NS1 protein of Zika virus - qHTS assay to identify small molecule inhibitors in human HEK 293 cells (AID 1347053); further: series mostly up to about 46 µM; nearly all actives have a fitted effect of over 55% in size
Summary of the method: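 HEK 293 cells pretreated with compound for 1 h, then infected with ZIKV MR766 (MOI 0.5) for 24 h at 37 C. NS1 detected by TR-FRET with two anti-NS1 antibodies; normalized to uninfected (0%) and infected (100%) wells.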

[3] = qHTS for Inhibitors of the Functional Ribonucleoprotein Complex (vRNP) of Lassa (LASV) Arenavirus: LASV Primary Screen - GLuc reporter signal (AID 1347082; calls by dose curve; tested in HEK293 reporter line; further: series mostly up to about 57 µM; nearly all actives have a fitted effect of over 60% in size)
[4] = qHTS for Inhibitors of the Functional Ribonucleoprotein Complex (vRNP) of Lassa (LASV) Arenavirus: Viability assay - alamar blue signal for LASV Primary Screen (AID 1347083; calls by dose curve; tested in HEK293 reporter line; further: series mostly up to about 57 µM; nearly all actives have a fitted effect of over 80% in size)
[5] = qHTS for Inhibitors of the Functional Ribonucleoprotein Complex (vRNP) of Lymphocytic Choriomeningitis Arenaviruses (LCMV): Viability assay - alamar blue signal for LCMV Primary Screen (AID 1347085; calls by dose curve; tested in HEK293 reporter line; further: series mostly up to about 57 µM; nearly all actives have a fitted effect of over 80% in size)
[6] = target: Nucleoprotein (Lymphocytic choriomeningitis virus (strain Armstrong)) (UniProt P09992); assay: qHTS for Inhibitors of the Functional Ribonucleoprotein Complex (vRNP) of Lymphocytic Choriomeningitis Arenaviruses (LCMV): LCMV Primary Screen - GLuc reporter signal (AID 1347086; calls by dose curve; further: series mostly up to about 57 µM; nearly all actives have a fitted effect of over 70% in size)
Chain of Nucleoprotein (Lymphocytic choriomeningitis virus (strain Armstrong)) (P09992 whole entry, looked up): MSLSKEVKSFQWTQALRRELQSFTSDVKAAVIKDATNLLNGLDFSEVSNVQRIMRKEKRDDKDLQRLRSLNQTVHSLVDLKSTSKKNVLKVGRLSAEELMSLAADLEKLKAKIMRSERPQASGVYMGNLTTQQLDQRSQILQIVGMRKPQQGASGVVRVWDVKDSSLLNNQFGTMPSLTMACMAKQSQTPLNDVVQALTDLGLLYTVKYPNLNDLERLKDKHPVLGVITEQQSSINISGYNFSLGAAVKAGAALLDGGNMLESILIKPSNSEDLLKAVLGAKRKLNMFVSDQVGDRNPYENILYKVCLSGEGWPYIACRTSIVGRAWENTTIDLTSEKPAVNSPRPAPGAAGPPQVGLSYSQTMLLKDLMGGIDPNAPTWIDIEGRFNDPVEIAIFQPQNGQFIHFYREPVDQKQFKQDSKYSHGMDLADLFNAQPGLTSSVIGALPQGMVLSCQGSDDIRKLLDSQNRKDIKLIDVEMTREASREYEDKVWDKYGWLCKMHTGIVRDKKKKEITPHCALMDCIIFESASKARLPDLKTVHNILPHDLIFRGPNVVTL

[7] = qHTS of pediatric cancer cell lines to identify multiple opportunities for drug repurposing: Primary screen for TC32 cells (AID 1347089); further: nearly all actives have a fitted effect of over 60% in size
Summary of the method: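 Measured quantity: luminescence from CellTiter-Glo, reflecting metabolically active TC32 cells following 48 h of compound. Curves came straight from multi-point titrations, with 8 or 11 points in primary and 11 in confirmatory screening.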

[8] = qHTS of pediatric cancer cell lines to identify multiple opportunities for drug repurposing: Primary screen for DAOY cells (AID 1347090); further: series mostly up to about 46 µM; nearly all actives have a fitted effect of over 55% in size
Summary of the method: (§1)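 Cell viability, CellTiter-Glo luminescence; 500-1,000 cells/well, 8- or 11-point titration, 48 h compound exposure at 37 degrees C, 5% CO2. Controls: DMSO neutral, bortezomib 2.3 µM final as positive.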

[9] = qHTS of pediatric cancer cell lines to identify multiple opportunities for drug repurposing: Primary screen for SJ-GBM2 cells (AID 1347091)
Summary of the method: as §1

[10] = qHTS of pediatric cancer cell lines to identify multiple opportunities for drug repurposing: Primary screen for A673 cells (AID 1347092); further: nearly all actives have a fitted effect of over 45% in size
Summary of the method: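 Cells are plated, rested 5 h, dosed by pintool, incubated 48 h, then lysed with CellTiter-Glo and read by luminescence. DMSO is the neutral control; bortezomib at 2.3 uM final is the positive control.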

[11] = qHTS of pediatric cancer cell lines to identify multiple opportunities for drug repurposing: Primary screen for SK-N-MC cells (AID 1347093); further: series mostly up to about 46 µM
Summary of the method: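 Metabolically active cells were quantified by ATP-dependent luminescence (CellTiter-Glo, 15 min at room temperature) following 48 h treatment. Cells had been plated at 500-1,000 per well and settled for 5 h beforehand.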

[12] = qHTS of pediatric cancer cell lines to identify multiple opportunities for drug repurposing: Primary screen for BT-37 cells (AID 1347094); further: series mostly up to about 57 µM
Summary of the method: (§2)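 Luminescence from CellTiter-Glo served as readout of metabolically active cells after 48 h compound exposure. Titrations: MIPE 11-point, from 0.78 nM; NPC 8-point, from 0.59 nM (final). Concentration-response curves came straight from the primary screen.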

[13] = qHTS of pediatric cancer cell lines to identify multiple opportunities for drug repurposing: Primary screen for NB-EBc1 cells (AID 1347095)
Summary of the method: as §2

[14] = qHTS of pediatric cancer cell lines to identify multiple opportunities for drug repurposing: Primary screen for U-2 OS cells (AID 1347096); further: nearly all actives have a fitted effect of over 50% in size
Summary of the method: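 Cells (500-1,000/well) rested 5 h, then received compounds for 48 h; metabolically active cells were measured by CellTiter-Glo luminescence. Final concentrations spanned up to 46 µM (MIPE, 11-point) or 0.59 nM-46 µM (NPC, 8-point) in primary screens, 11-point in follow-ups.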

[15] = qHTS of pediatric cancer cell lines to identify multiple opportunities for drug repurposing: Primary screen for Saos-2 cells (AID 1347097); further: nearly all actives have a fitted effect of over 40% in size
Summary of the method: as §2

Measured: Potency

NNc1ccccc1
inactive: [1] | [2] | [3] | [4] | [5] | [6] | [7] | [8] | [9] | [10] | [11] | [12] | [13] | [14] | [15]

C[C@@H](N)[C@@H](O)c1ccccc1
inactive: [1] | [2] | [3] | [4] | [5] | [6] | [7] | [8] | [9] | [10] | [11] | [12] | [13] | [14] | [15]

NC(=O)c1cc([N+](=O)[O-])cc([N+](=O)[O-])c1
inactive: [1] | [2] | [3] | [4] | [5] | [6] | [7] | [8] | [9] | [10] | [11] | [12] | [13] | [14] | [15]

c1ccc(CN2CCNCC2)cc1
inactive: [1] | [2] | [3] | [4] | [5] | [6] | [7] | [8] | [9] | [10] | [11] | [12] | [13] | [14] | [15]

CN1CCC(O)(c2ccc(F)cc2)C(C(=O)c2ccc(F)cc2)C1 (stereo not given)
inactive: [1] | [2] | [3] | [4] | [5] | [6] | [7] | [8] | [9] | [10] | [11] | [12] | [13] | [14] | [15]

CCN[C@H](C)Cc1cccc(C(F)(F)F)c1
inactive: [1] | [2] | [3] | [4] | [5] | [6] | [7] | [8] | [9] | [10] | [11] | [12] | [13] | [14] | [15]

CCC1(CC)C(=O)C=CNC1=O
inactive: [1] | [2] | [3] | [4] | [5] | [6] | [7] | [8] | [9] | [10] | [11] | [12] | [13] | [14] | [15]

COc1ccc2c3c1O[C@H]1[C@H](O)CC[C@H]4[C@@H](C2)N(C)CC[C@@]341
inactive: [1] | [2] | [3] | [4] | [5] | [6] | [7] | [8] | [9] | [10] | [11] | [12] | [13] | [14] | [15]

Nc1ccccc1C(=O)O
inactive: [1] | [2] | [3] | [4] | [5] | [6] | [7] | [8] | [9] | [10] | [11] | [12] | [13] | [14] | [15]

CN1CC[C@]23c4c5ccc(O)c4O[C@H]2[C@@H](O)CC[C@H]3[C@H]1C5
inactive: [1] | [2] | [3] | [4] | [5] | [6] | [7] | [8] | [9] | [10] | [11] | [12] | [13] | [14] | [15]

COC(=O)C(Cl)C(=O)OC
inactive: [1] | [2] | [3] | [4] | [5] | [6] | [7] | [8] | [9] | [10] | [11] | [12] | [13] | [14] | [15]

O=C1c2ccccc2C(=O)c2ccccc21
inactive: [1] | [2] | [3] | [4] | [5] | [6] | [7] | [8] | [9] | [10] | [11] | [12] | [13] | [14] | [15]

CCOC(=O)CC(SP(=S)(OC)OC)C(=O)OCC (stereo not given)
inactive: [1] | [2] | [3] | [4] | [5] | [6] | [7] | [8] | [9] | [10] | [11] | [12] | [13] | [14] | [15]

CN1C(=O)COc2c(C(=O)NC3CN4CCC3CC4)cc(Cl)cc21 (stereo not given)
inactive: [1] | [2] | [3] | [4] | [5] | [6] | [7] | [8] | [9] | [10] | [11] | [12] | [13] | [14] | [15]

COc1cc(CC(C)N)cc(OC)c1OC (stereo not given)
inactive: [1] | [2] | [3] | [4] | [5] | [6] | [7] | [8] | [9] | [10] | [11] | [12] | [13] | [14] | [15]

O=C(N/N=C/c1ccc([N+](=O)[O-])o1)c1cc([N+](=O)[O-])cc([N+](=O)[O-])c1O
inactive: [1] | [2] | [3] | [4] | [5] | [6] | [7] | [8] | [9] | [10] | [11] | [12] | [13] | [14] | [15]

CNC(C)(C)Cc1ccccc1
inactive: [1] | [2] | [3] | [4] | [5] | [6] | [7] | [8] | [9] | [10] | [11] | [12] | [13] | [14] | [15]

CC1(C)C(C=C(Cl)Cl)C1C(=O)OC(C#N)c1cccc(Oc2ccccc2)c1 (stereo not given)
inactive: [1] | [2] | [3] | [4] | [5] | [6] | [7] | [8] | [9] | [10] | [11] | [12] | [13] | [14] | [15]
